The panel holds about 79,000 compounds, 15% with a hit somewhere; the sample as a whole holds those more often. Values without a mark were called inactive. Calls of active or inactive are those of the source. Rule as the data show it: active = growth inhibition above about 70%; inactive = the rest.
test: NCI Yeast Anticancer Drug Screen. Data for the rad50 strain (AID 155);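 also: 0% = growth of vehicle-only cultures of the same strain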; settings: S. cerevisiae rad50 strain growth inhibition; at 50.0 µM; active compounds read high
How it was run: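 Growth of the mutant yeast was measured after compound exposure and referenced to vehicle-treated cultures.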

Going from Cc1cccc(NC(=O)C(Cl)Cl)n1 to COc1ccc(NC(=O)Nc2cccc(Cl)c2C)c(OC)c1, the growth inhibition rises from -2.3% to -0.9%.

Going from COC(=O)c1nc(=S)[nH]c(C(=O)OC)c1C(=O)c1cccc2ccccc12 to O=c1[nH]c2cc3ccccc3cc2c2ccccc12, the growth inhibition rises from 8.6% to 21.9%.

Compared with CC(=N/N(C)c1ccccc1)/C(C)=N/N(C)c1ccccc1, O=C(N/N=C\c1ccccc1)Nc1cccc2ccccc12 is lower in growth inhibition: 19.1% for the first, -27.4% for the second.

Compared with CCc1c(NCCO)c(C(=O)NCCO)c2nc3ccccc3n2c1NCCO, CC1(C)OCN(c2ccc(Cl)cc2)Cn2c1nc1ccccc12 is lower in growth inhibition: 2.2% for the first, -6.65% for the second.

Compared with O=C1OC(=O)C2C1C1C=CC2C1(c1ccccc1)c1ccccc1 (stereo not given), COC1=NS(=O)(=O)C2(O1)c1ccccc1-c1ccccc12 is higher in growth inhibition: 9.05% for the first, 15.2% for the second.

First: CC(=O)OCC1OC(n2cnc3c(N)ncnc32)C(O)C1O (stereo not given)
Second: O=c1[nH]c(=O)n(C2OC(COP(=O)(O)OP(=O)(O)OC3OC(CO)C(O)C(O)C3O)C(O)C2O)cc1F (stereo not given)
The growth inhibition of the first is lower: -3.7% for the first, 1.15% for the second.

Going from Clc1cccc(C2N3CCCCC3[C@@H]3c4[nH]c5ccccc5c4CCN23)c1 (stereo not given in full) to O=C1c2ccccc2-c2cc(F)ccc21, the growth inhibition rises from -0.75% to 18.3%.

First: CC1(C)SCCNC1=O
Second: CCC1(C)C(=O)SC(=S)N1C (stereo not given)
The growth inhibition of the first is lower: 3.35% for the first, 4.4% for the second.

Going from O=C1NC(=Nc2ccccc2Cl)SC1C(=O)Nc1ccc([N+](=O)[O-])cc1[N+](=O)[O-] (stereo not given) to Cn1cc(/C=C/C(=O)c2ccccc2[N+](=O)[O-])c2ccccc21, the growth inhibition falls from 8.1% to 7.8%.

Compared with CCSCC1C(=O)C23C(O)C1CCC2C12COC3(O)C(O)C1C(C)(C)CCC2O (stereo not given), CC(=O)OC1CCC2(C)C(=CCC3C2CCC2(C)C3CC(Br)C2(O)C(C)=O)C1 (stereo not given) is higher in growth inhibition: 16.6% for the first, 41.9% for the second.

First: N#CC(C(=O)O)C1(c2ccccc2)CCCCC1 (stereo not given)
Second: O=C(NC(=S)Nc1ccsc1)c1ccccc1
The growth inhibition of the first is lower: -13% for the first, 14.6% for the second.

First: CC(C)(C)c1cc(-c2c3nc(c(-c4cc(C(C)(C)C)cc(C(C)(C)C)c4)c4ccc([nH]4)c(-c4cc(C(C)(C)C)cc(C(C)(C)C)c4)c4nc(c(-c5cc(C(C)(C)C)cc(C(C)(C)C)c5)c5ccc2[nH]5)C=C4)C=C3)cc(C(C)(C)C)c1
Second: CC(=N\NS(=O)(=O)c1ccc(C)cc1)/C(C)=N/NS(=O)(=O)c1ccc(C)cc1
The growth inhibition of the first is lower: 19.8% for the first, 25.3% for the second.

Going from COc1ccc([N+](=O)[O-])c(C(OC(C)=O)OC(C)=O)c1OC(C)=O to CN(C)CCNC(=O)c1cccc(C(C)(C)C)c1[N+](=O)[O-], the growth inhibition falls from 4% to -11.2%.

First: CCCC(C)C(=O)OC1CCCC1 (stereo not given)
Second: COC(=O)C[C@H](C)[C@H](C)CC(=O)O
The growth inhibition of the first is higher: 11% for the first, -17.6% for the second.

Compared with CC(C)=C1CCC(CN2CCOCC2)C1=O (stereo not given), O=C(O)c1ccc(C(=O)O)c(C(=O)O)c1.[NH-]C1CCCCC1[NH-].[Pd+2] is lower in growth inhibition: 25.2% for the first, 11.1% for the second.

Compared with CCC(C)NC(=O)/C=C/C(=O)NC(C)CC (stereo not given), C=CCOC(=O)NC(CCC(N)=O)C(=O)O (stereo not given) is higher in growth inhibition: 5.4% for the first, 19.7% for the second.

Compared with O=C(O)c1cc(Cl)cc([N+](=O)[O-])c1, CCOC(=O)/C(O)=C(/C=NC(=S)c1ccncc1)C(=O)OCC is lower in growth inhibition: 41.1% for the first, -28.2% for the second.

First: CCCCCCc1c(C)nc(N)[nH]c1=O
Second: CN(C)C(CN)CC1=C(CC(CN)N(C)C)CCC1 (stereo not given)
The growth inhibition of the first is higher: 7.55% for the first, -15.5% for the second.

In the case of O=C(C(=Nc1ccccc1)C(=Nc1ccccc1)C(=O)c1ccccc1)c1ccccc1, the growth inhibition is reported as 78.8% (active).
With CC(C)(C)NC(=S)N/N=C/c1ccccn1 the growth inhibition was 77.2% (active).
In the case of CCCCCN(CCCCC)C(=S)[S-].CCCCCN(CCCCC)C(=S)[S-].[Zn], the growth inhibition is reported as 72.7% (active).
For CC(=O)C1(SCCO)CCC2C3CCC4=CC(=O)CCC4(C)C3CCC21C (stereo not given), the growth inhibition was 91.8% (active).
